The results in this text go back to PubChem BioAssay AID463173 (ICCB-Longwood Screening Facility, Harvard Medical School, 2010).

Molecules are shown by their SMILES. Screen size: about 52,000 compounds; about 4,300 (8.3%) were called active. The full list was thinned out, with actives kept by preference. A number with no mark means an inactive call. Cut-off read from the data, not from the text of the source: active = survival mostly below about 52% (no sharp cut-off); inactive = mostly above about 56%.

The test system of this assay is DeltatarO mutant. The assay is described as follows: growth inhibition of S. aureus wild type versus tarO mutant, primary screen, teichoic acid synthesis inhibitors, RN4220, OD600 (AID 463173). The following applies: OD600, 18 h, active compounds read low, screened at 18.75 µg/mL (by protocol).
In the case of `COc1ccccc1N1CCN(S(=O)(=O)c2ccc(-c3cnc(C4CC4)o3)cc2)CC1`, the survival was 113%. For `COCCNc1nc2c(S(=O)(=O)c3ccc(C)c(C)c3)nnn2c2ccc(Cl)cc12` the value was 89%.

As to `CCCN1C(=O)c2[nH]nc(-c3ccccc3O)c2C1c1cccc(OCc2ccccc2)c1` (stereo unspecified), the survival is 8% (active).

As to `Cc1ccc(-c2nc3ncccc3o2)cc1NC(=O)c1ccc(-c2cccc(Cl)c2C)o1`, the survival was 56%. The same measure for `Cc1nn(CC(=O)NCc2ccc(N(C)C)cc2)c(=O)c2nn(-c3ccccc3)c(C)c12`: 83%; for `COc1ccccc1NC(=O)Cn1nc(-c2ccc(C)cc2)c2c(c1=O)CCCC2`: 42%; for `Cc1ccc(NC2=CC(c3ccccc3F)N(c3ccc(C)cc3)C2=O)cc1` (stereo unspecified): 49%. As for `COc1ccc(NC(=O)c2c(NCc3cccs3)sc3c2CCCCC3)c(OC)c1`, the survival was 69%. For `CCOC(=O)C1CCC(CN(Cc2c(Cl)cccc2Cl)S(=O)(=O)c2ccc(Cl)cc2)CC1` (stereo unspecified) the value was 81%; for `CC(C)c1ccc2oc(-c3cc(NC(=O)c4cccs4)ccc3Cl)nc2c1`, 16% (active); for `Cc1ccccc1CCNC(=O)c1ccc2c(c1)nc1n2CCOC1`, 84%. The same measure for `Cc1cc(C)cc(NC(=O)CSc2nnc(COc3ccccc3Cl)o2)c1`: 12% (active); for `O=C(CN1CCN(Cc2ccccc2Cl)C1=O)NCc1ccccc1Cl`: 67%; for `COc1ccccc1NC(=O)c1cc(S(=O)(=O)N(C)C2CCCCC2)ccc1F`: 85%.

`CCN1CCN(CCCNC(=O)Cn2c(-c3cccs3)cc3ccccc32)CC1`: the survival was 78%. As to `Cc1cccc(-n2ncc3c(NC4CCCC4)ncnc32)c1`, the survival is 69%. The same measure for `CC(C)(C)c1ccc(S(=O)(=O)N2CCC(c3ccncc3)CC2)cc1`: 109%. The same measure for `CCCNC(=O)c1ccc2c(c1)nc(C)n2-c1cccc(C)c1`: 83%; for `CCc1ccc(NC(=O)CN2C(=O)C3(SCC(=O)N3c3ccccc3)c3ccccc32)cc1` (stereo unspecified): 129%; for `Cc1cc(C)n(CCC(=O)Nc2ccc(Cl)cc2)n1`: 87%. The same measure for `CCCCOc1ccc(C(=O)N2CCN(CCc3ccccn3)CC2)cc1`: 51%. Consider `CCN(CC)C(=O)Cn1c(=O)n(-c2ccc(Cl)c(Cl)c2)c(=O)c2c(C)c(C(=O)N(CC)CC)sc21`, for which the survival is 83%.

Take `Cc1nc(SCC(=O)Nc2ccc(C)c(Cl)c2)cc(-c2ccccc2)n1`: the survival was 46%.

Turning to `CCOc1ccc(NC(=O)c2nc(S(=O)(=O)Cc3ccccc3F)ncc2Cl)cc1`, the survival was 11% (active). In the case of `CCOC(=O)C1CCCN(C(=O)c2ccc(OCC)cc2)C1` (stereo unspecified), the survival was 77%. In the case of `CCCCCNC(=O)c1cc2c(=O)n3ccccc3nc2n1C`, the survival is 54%.
